In PubChem BioAssay AID1159580 (chemical genetic matrix, 2015):
Among all 5,500 compounds or so, about 2,000 (36%) were called active. Roughly 18% stayed inconclusive and do not appear here. No stated cut-off is given here; in the data, active means normalized growth mostly below about 0.91 (no sharp cut-off); inconclusive means no clear call, values can overlap the other calls; inactive means mostly above about 0.92. The list shows a part of the results.

Assay: chemical genetic growth profiling, strain panel (AID 1159580);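 further: tested at 20 µM; growth read once vehicle control cultures reached saturation at 30 °C; 1 = growth at the plate median or of vehicle wells; lower values mean less growth of the strain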
Conditions: growth OD

Measured: normalized growth

CNC(=O)CSP(=S)(OC)OC
inactive: S. cerevisiae deletion strains, locus YJR075W, strain HOC1, hits give low values 1.02 | S. cerevisiae deletion strains, locus YKL009W, strain mrt4, hits give low values 1 | S. cerevisiae deletion strains, locus YKL068W, hits give low values 1.01 | S. cerevisiae deletion strains, locus YKL085W, strain MDH1 (second series), hits give low values 1.01 | S. cerevisiae deletion strains, locus YKL085W, strain MDH1, hits give low values 1.01 | S. cerevisiae deletion strains, locus YKL160W, strain elf1, hits give low values 1.01 | S. cerevisiae deletion strains, locus YKL190W, strain CNB1, hits give low values 0.979 | S. cerevisiae deletion strains, locus YKR001C, strain vps1, hits give low values 1.02 | S. cerevisiae deletion strains, locus YKR026C, strain gcn3, hits give low values 1.01 | S. cerevisiae deletion strains, locus YKR091W, strain srl3, hits give low values 1.02 | S. cerevisiae deletion strains, locus YLL001W, strain dnm1, hits give low values 1.01 | S. cerevisiae deletion strains, locus YLL026W, hits give low values 1.02 | S. cerevisiae deletion strains, locus YLL041C, strain sdh2, hits give low values 1.03 | S. cerevisiae deletion strains, locus YLR027C, strain aat2, hits give low values 1.01 | S. cerevisiae deletion strains, locus YLR039C, strain RIC1, hits give low values 0.993 | S. cerevisiae deletion strains, locus YLR058C, strain SHM2, hits give low values 1.01 | S. cerevisiae deletion strains, locus YLR102C, strain apc9, hits give low values 1.02 | S. cerevisiae deletion strains, locus YLR113W, strain HOG1, hits give low values 0.997 | S. cerevisiae deletion strains, locus YLR221C, strain rsa3, hits give low values 1.03 | S. cerevisiae deletion strains, locus YLR258W, strain gsy2, hits give low values 1.03 | S. cerevisiae deletion strains, locus YLR262C, strain YPT6 (second series), hits give low values 1.05 | S. cerevisiae deletion strains, locus YLR262C, strain YPT6, hits give low values 0.999 | S. cerevisiae deletion strains, locus YLR268W, strain sec22, hits give low values 1.01 | S. cerevisiae deletion strains, locus YLR320W, strain mms22, hits give low values 1.02 | S. cerevisiae deletion strains, locus YLR330W, strain CHS5, hits give low values 1.01 | S. cerevisiae deletion strains, locus YLR342W, strain FKS1 (second series), hits give low values 1.04 | S. cerevisiae deletion strains, locus YLR342W, strain FKS1, hits give low values 1.02 | S. cerevisiae deletion strains, locus YLR357W, strain rsc2, hits give low values 0.986 | S. cerevisiae deletion strains, locus YLR370C, strain arc18, hits give low values 1.03 | S. cerevisiae deletion strains, locus YLR371W, strain rom2, hits give low values 1.02 | S. cerevisiae deletion strains, locus YLR384C, strain iki3, hits give low values 1.04 | S. cerevisiae deletion strains, locus YLR418C, strain cdc73, hits give low values 1.01 | S. cerevisiae deletion strains, locus YML016C, strain PPZ1, hits give low values 1 | S. cerevisiae deletion strains, locus YML032C, strain rad52, hits give low values 1.03 | S. cerevisiae deletion strains, locus YML120C, strain ndi1, hits give low values 1.02 | S. cerevisiae deletion strains, locus YML124C, strain tub3, hits give low values 1.02 | S. cerevisiae deletion strains, locus YMR058W, strain fet3, hits give low values 1.01 | S. cerevisiae deletion strains, locus YMR078C, strain ctf18, hits give low values 1.02 | S. cerevisiae deletion strains, locus YMR125W, strain sto1, hits give low values 1.02 | S. cerevisiae deletion strains, locus YMR129W, hits give low values 1.01 | S. cerevisiae deletion strains, locus YMR205C, strain PFK2, hits give low values 1.01 | S. cerevisiae deletion strains, locus YMR223W, strain ubp8, hits give low values 1.02 | S. cerevisiae deletion strains, locus YMR231W, strain pep5, hits give low values 1.01 | S. cerevisiae deletion strains, locus YMR263W, strain SAP30, hits give low values 1.02 | S. cerevisiae deletion strains, locus YMR307W, strain GAS1, hits give low values 1.03 | S. cerevisiae deletion strains, locus YNL067W, strain RPL9B, hits give low values 1.01 | S. cerevisiae deletion strains, locus YNL071W, strain lat1, hits give low values 1 | S. cerevisiae deletion strains, locus YNL128W, strain TEP1, hits give low values 1.01 | S. cerevisiae deletion strains, locus YNL153C, strain GIM3, hits give low values 1.01 | S. cerevisiae deletion strains, locus YNL183C, strain NPR1, hits give low values 0.982 | S. cerevisiae deletion strains, locus YNL209W, strain ssb2, hits give low values 0.999 | S. cerevisiae deletion strains, locus YNL233W, strain BNI4, hits give low values 0.991 | S. cerevisiae deletion strains, locus YNL248C, strain rpa49, hits give low values 1.02 | S. cerevisiae deletion strains, locus YNL250W, strain rad50, hits give low values 1.02 | S. cerevisiae deletion strains, locus YNL271C, strain bni1, hits give low values 1.02 | S. cerevisiae deletion strains, locus YNL298W, strain CLA4, hits give low values 1.02 | S. cerevisiae deletion strains, locus YNL307C, strain MCK1, hits give low values 1.04 | S. cerevisiae deletion strains, locus YNL322C, strain KRE1 (second series), hits give low values 1 | S. cerevisiae deletion strains, locus YNL322C, strain KRE1, hits give low values 1.01 | S. cerevisiae deletion strains, locus YNR049C, strain mso1, hits give low values 1.02 | S. cerevisiae deletion strains, locus YNR052C, strain pop2, hits give low values 1.02 | S. cerevisiae deletion strains, locus YOL006C, strain TOP1, hits give low values 1.05 | S. cerevisiae deletion strains, locus YOL012C, strain htz1 1.12 | S. cerevisiae deletion strains, locus YOL147C, strain pex11, hits give low values 1.01 | S. cerevisiae deletion strains, locus YOR001W, strain rrp6, hits give low values 1.02 | S. cerevisiae deletion strains, locus YOR061W, strain CKA2, hits give low values 1.01 | S. cerevisiae deletion strains, locus YOR069W, strain VPS5, hits give low values 1 | S. cerevisiae deletion strains, locus YOR070C, strain gyp1, hits give low values 1.02 | S. cerevisiae deletion strains, locus YOR080W, strain dia2, hits give low values 1.02 | S. cerevisiae deletion strains, locus YOR083W, strain WHI5, hits give low values 1.01 | S. cerevisiae deletion strains, locus YOR106W, strain vam3, hits give low values 1.01 | S. cerevisiae deletion strains, locus YOR136W, strain idh2, hits give low values 1.01 | S. cerevisiae deletion strains, locus YOR144C, strain elg1, hits give low values 1.02 | S. cerevisiae deletion strains, locus YOR184W, strain ser1, hits give low values 1.04 | S. cerevisiae deletion strains, locus YOR231W, strain MKK1, hits give low values 1.04 | S. cerevisiae deletion strains, locus YOR265W, strain rbl2, hits give low values 1.03 | S. cerevisiae deletion strains, locus YOR270C, strain vph1, hits give low values 1.05 | S. cerevisiae deletion strains, locus YOR290C, strain snf2, hits give low values 1.03 | S. cerevisiae deletion strains, locus YOR316C, strain cot1, hits give low values 1.03 | S. cerevisiae deletion strains, locus YPL051W, strain arl3, hits give low values 1.01 | S. cerevisiae deletion strains, locus YPL055C, strain LGE1, hits give low values 1 | S. cerevisiae deletion strains, locus YPL078C, strain atp4, hits give low values 1.01 | S. cerevisiae deletion strains, locus YPL106C, strain sse1, hits give low values 1 | S. cerevisiae deletion strains, locus YPL240C, strain hsp82, hits give low values 1.02 | S. cerevisiae deletion strains, locus YPL241C, strain CIN2, hits give low values 1.02 | S. cerevisiae deletion strains, locus YPL256C, strain CLN2, hits give low values 1.05 | S. cerevisiae deletion strains, locus YPR119W, strain clb2, hits give low values 1.02 | S. cerevisiae deletion strains, locus YPR141C, strain kar3, hits give low values 1.02 | S. cerevisiae deletion strains, locus YPR163C, strain tif3, hits give low values 1.02 | S. cerevisiae deletion strains, locus YPR167C, strain met16, hits give low values 1.02 | S. cerevisiae deletion strains, strain wtn01, hits give low values 1.02 | S. cerevisiae strains, strain wild type, hits give low values 1.02
